In publication PMC7819943, “Rice protein-binding microarrays: a tool to detect cis-acting elements near promoter regions in rice” one finds binding signal data, which are given here for 42 sequences.

Over roughly 68,000 sequences, “fluorescence intensity (a.u.)” has its median near 9,100; the highest 2% begin near 16,000. The sample as a whole holds a higher share of the highest values than the screen did.

Chain of OsWRKY34 (Q0JBA9 entry or part of it): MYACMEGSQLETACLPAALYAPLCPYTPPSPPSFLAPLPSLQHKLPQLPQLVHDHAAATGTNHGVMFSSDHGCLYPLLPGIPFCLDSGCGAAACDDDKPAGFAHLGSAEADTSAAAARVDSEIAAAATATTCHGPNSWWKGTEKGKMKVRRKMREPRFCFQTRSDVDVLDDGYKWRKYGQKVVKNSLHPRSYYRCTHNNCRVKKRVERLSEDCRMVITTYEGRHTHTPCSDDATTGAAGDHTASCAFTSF

This assay addresses OsWRKY34 (Oryza sativa, UniProt Q0JBA9 1-250). Kind of assay: protein-binding microarray (RPBM); PBS, 2% BSA, 51.3 ng/ul salmon testes DNA, 50 uM zinc acetate, 200 nM TF, 25 C, 1 h; high values mean tight binding. The note with it: protein: recombinant; tags: N-terminal polyhistidine and DsRed monomer fusion (pET32a); label: CyDye5-dUTP incorporated in the synthesized complementary strand; 3' TTTTT single-stranded linker to array surface; dsDNA, one strand shown. An outline of the steps: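 In PBS with 2% BSA, salmon testes DNA and 50 µM zinc acetate, 200 nM protein was incubated on a custom Agilent array at 25 °C for 1 h and then washed off. The array had been made double-stranded by primer extension with Cy5-dUTP and blocked with 2% BSA. The proteins were transcription factors fused N-terminally to polyhistidine and DsRed, expressed in E. coli BL21-CodonPlus and purified on Ni–NTA. The binding signal is per-feature fluorescence intensity (arbitrary units) from an Axon 4000B scanner.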
Take “TTGTGGCAATGGCGGCGGTGGCGGTGGCGGTTGGGGTGGCCGGAGTCACCTAGTGCAG”: the binding signal was 11500 fluorescence intensity (a.u.). The result for “CCCGCGGCGGCGGGGTGGAGGCGACGGCGGTGGTGGTGGGCGGAGTCACCTAGTGCAG” reads 8590 fluorescence intensity (a.u.); that for “TCATCTCATCTCTCTCGTTTTTATATGCACGTTTTTCAAACGGAGTCACCTAGTGCAG”, 9530 fluorescence intensity (a.u.). In the case of “TTCAATGACAATGTTGACTTTTTGACAAACGTTTAACCTTCGGAGTCACCTAGTGCAG”, the binding signal was 10200 fluorescence intensity (a.u.). Then “TCTGACACCTATCTCTCCTGGATTCTCCATGCTTTCTTTCCGGAGTCACCTAGTGCAG”, with 10300 fluorescence intensity (a.u.). Then “AAAACACCAAATTAGTTTTATTAAAACTAACTTTCAAATACGGAGTCACCTAGTGCAG”, with 11900 fluorescence intensity (a.u.). Then “CTTTCGCGTTTTCCTTGGGTTTGACAATGGGCTACATTGCCGGAGTCACCTAGTGCAG”, with 9400 fluorescence intensity (a.u.); and “TAGATAACGTCATTGACTTTTTCTCACATATTTGACCATTCGGAGTCACCTAGTGCAG”, with 12400 fluorescence intensity (a.u.).

With “TTTGACACCGTTGACTTTTTAGTACGTATTTGATCATTCGCGGAGTCACCTAGTGCAG”, the binding signal was 33800 fluorescence intensity (a.u.). The result for “ACCGGCCCAGAACAGTTGGGCAGCCCACGAAGTCACCAACCGGAGTCACCTAGTGCAG” reads 8540 fluorescence intensity (a.u.). As to “TCTTTTTGTTTGACTTTTTTAAAACCACAGGTCACCCTTACGGAGTCACCTAGTGCAG”, the binding signal was 14800 fluorescence intensity (a.u.). Then “CTCTTGGCGATTTGCGGAAGTTGTTGTTGTCCCCTTGCTCCGGAGTCACCTAGTGCAG”, with 8060 fluorescence intensity (a.u.); and “GAGGCTGGGCTGGGCGGGCGTATCGTTCCTGCTCCCGGAGCGGAGTCACCTAGTGCAG”, with 25400 fluorescence intensity (a.u.).

In the case of “CTATGGTTTGGTTTGAATTTTACTGTTGTATGCTGTTCCCCGGAGTCACCTAGTGCAG”, the binding signal was 8660 fluorescence intensity (a.u.). Then “GGTCTATGTCTCTCTGATTATTTCTTTTACTAATTGTTTGCGGAGTCACCTAGTGCAG”, with 9060 fluorescence intensity (a.u.); and “CGACAGTTTCCTTTTTCGCGACCACTTCCGATCTCCTAAACGGAGTCACCTAGTGCAG”, with 17000 fluorescence intensity (a.u.); and “TCTTGTGTACGTTGTGTGTTGTCATTGTGTGTCTGTCTTACGGAGTCACCTAGTGCAG”, with 17200 fluorescence intensity (a.u.). The result for “GTTATTCAAAACTATAGTTATCTTCCGCCTATTTTTTTATCGGAGTCACCTAGTGCAG” reads 10600 fluorescence intensity (a.u.). The result for “GCCTGCTGTTCCTTTTAGTTTCTCCAAGCTCCTGCCAACACGGAGTCACCTAGTGCAG” reads 8320 fluorescence intensity (a.u.). For “CGCCGAGGGGAGGGGAGGGGAGGTTGCCATTGTTGTCCATCGGAGTCACCTAGTGCAG”, the binding signal is 22000 fluorescence intensity (a.u.).

Regarding “GCTTACTGGTTATGGTTGGTAGGGTTGGACGTGTAACAGACGGAGTCACCTAGTGCAG”, the binding signal is 20900 fluorescence intensity (a.u.).

Consider “ATAAATTATTAGTACTATTCCATATACTACATTTTCTTCTCGGAGTCACCTAGTGCAG”, for which the binding signal is 8440 fluorescence intensity (a.u.). For “TTTTGGTACGTTATTAGTGTGTGTATCAGTTTTTAAGTTCCGGAGTCACCTAGTGCAG”, the binding signal was 9430 fluorescence intensity (a.u.).

As to “TTTAGACTTCTTCCAACTGGAATGCGTTTGACCCTAACCACGGAGTCACCTAGTGCAG”, the binding signal is 8180 fluorescence intensity (a.u.). Consider “ACTCCCTCCGTTTCAAAATGTTTGACATCATTGACTTTTTCGGAGTCACCTAGTGCAG”, for which the binding signal is 11100 fluorescence intensity (a.u.). For “ATGCTTGCCTTCTTCTTATTCTCCTTCCCTATGGTCTTCTCGGAGTCACCTAGTGCAG”, the binding signal is 8770 fluorescence intensity (a.u.). For “TGCAGATATTGGCATCGATTGCTCACTTCAGGTGATTTTTCGGAGTCACCTAGTGCAG”, the binding signal is 8060 fluorescence intensity (a.u.). On to “TTGGTTGGTTGGTTTGGTGGGCGGCGGTGCCGGAGGAAGACGGAGTCACCTAGTGCAG”, for which the binding signal was 21900 fluorescence intensity (a.u.).

On to “GTGGGCTGGGCTTCTTCTTCGTCGTCTCATACCAATCGTGCGGAGTCACCTAGTGCAG”, for which the binding signal is 17100 fluorescence intensity (a.u.).

Turning to “ATCCCCGTGTTCTCCCCACACAAACCTTCGCGCCGCCCATCGGAGTCACCTAGTGCAG”, the binding signal was 9540 fluorescence intensity (a.u.). The result for “ACTCTTGGTATGTTCTGCTTAGATACACTGTGTTGCTTGCCGGAGTCACCTAGTGCAG” reads 9380 fluorescence intensity (a.u.); that for “TTTCTAGATGTCTACGCGTTATCAGCATGTTGATGTCTACCGGAGTCACCTAGTGCAG”, 8460 fluorescence intensity (a.u.); that for “GTGTGTGGGTGGTGGTATATTTTTTTTCTTTCTCTTGGTTCGGAGTCACCTAGTGCAG”, 12800 fluorescence intensity (a.u.). “ACGCGCCGCAACGCAACTTCCATGGACGCATCTGGACCACCGGAGTCACCTAGTGCAG”: the binding signal was 8130 fluorescence intensity (a.u.). The result for “TAACTTCTCAACTTTTTCACCATCTAAACACAGTCTTCATCGGAGTCACCTAGTGCAG” reads 8400 fluorescence intensity (a.u.); that for “GCCCTCGTCGTCGTCCGACCACCCGATCCCGACGAGAACCCGGAGTCACCTAGTGCAG”, 8690 fluorescence intensity (a.u.). Then “ATCCTCCGCCGCCGCCTCACCTCCTCCGCCACCGCGCTCGCGGAGTCACCTAGTGCAG”, with 8270 fluorescence intensity (a.u.); and “AAGTTTAGGGTGAGCAATGTCTGGTTTTCGGGTTCAGGGGCGGAGTCACCTAGTGCAG”, with 13300 fluorescence intensity (a.u.); and “GCGGCGCGGCGGGGAGGAGGGAGGGGTGGCGTTGAGGTGGCGGAGTCACCTAGTGCAG”, with 19300 fluorescence intensity (a.u.). The result for “CCTCCCTCACCGTCTTCCGCCTCGCCATCTCCAGCTCCGACGGAGTCACCTAGTGCAG” reads 10100 fluorescence intensity (a.u.); that for “GCAATTGTTCAATATTTTTTTGTGTGTATGTGTTTTTTTTCGGAGTCACCTAGTGCAG”, 18200 fluorescence intensity (a.u.); that for “ATGCTGAATTGGGTTGGGCTGGGGAGGAATTATAGACTATCGGAGTCACCTAGTGCAG”, 17500 fluorescence intensity (a.u.).
